Experimental data from PubChem BioAssay (Tox21).
Where “and” joins values, the source holds several entries; their conditions need not be identical. Equal entries are not always repeated. More than one record can exist for a structure, and the calls need not agree. Calls of active or inactive are those of the source. A call without a number means that no potency is given here. Calls come from the whole dose curve.

target: Muscarinic acetylcholine receptor M1 (Homo sapiens) (UniProt P11229); assay: Cholinergic receptor muscarinic 1 (CHRM1) small molecule agonists, cell-based qHTS assay (AID 1963589); conditions: CHRM1-CHO cells, agonist mode, calcium flux fluorescence; series mostly up to 76.8 µM; activation: at the top concentration; note: nearly all actives have a fitted effect of over 35% in size
Sequence (P11229 whole entry, looked up): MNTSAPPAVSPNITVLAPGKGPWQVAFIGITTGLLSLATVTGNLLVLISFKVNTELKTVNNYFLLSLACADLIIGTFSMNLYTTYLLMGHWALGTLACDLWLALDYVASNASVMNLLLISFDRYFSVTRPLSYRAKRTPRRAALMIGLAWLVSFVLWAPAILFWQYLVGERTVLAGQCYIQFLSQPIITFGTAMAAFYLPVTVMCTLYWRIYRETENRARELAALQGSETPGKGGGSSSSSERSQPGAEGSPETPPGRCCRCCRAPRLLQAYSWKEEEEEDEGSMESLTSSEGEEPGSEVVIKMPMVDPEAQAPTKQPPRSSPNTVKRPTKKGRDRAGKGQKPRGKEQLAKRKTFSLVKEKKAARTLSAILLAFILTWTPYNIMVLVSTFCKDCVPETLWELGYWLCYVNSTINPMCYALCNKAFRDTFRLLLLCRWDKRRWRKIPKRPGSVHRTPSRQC
Excerpt: National Center for Advancing Translational Sciences [NCATS]
Division of Preclinical Innovation [DPI]
U.S. Environmental Protection Agency [EPA]
National Institutes of Environmental Health Sciences [NIEHS]
National Toxicology Program [NTP]
U.S. Food and Drug Administration [FDA]
The CHRM1 is a muscarinic receptor. This receptor plays a crucial role in learning and memory processes and has long been identified as a promising therapeutic target for the improvement of cognitive decline in Alzheimer's disease (AD). The CHRM1-CHO cell line stably expressing human muscarinic acetylcholine receptor M1 (CHRM1) can be used for screening agonists and antagonists of interactions between CHRM1 and its ligands. The CHRM1-CHO Calcium Flux Assay is a homogeneous fluorescence-based assay for detecting the intracellular calcium level using FDSS kinetic plate reader system.
CHRM1-CHO cells were dispensed at 1000 cells/3uL/well in 1536-well black-clear bottom plates using a Multidrop Dispenser. After the assay plates were incubated at a 37 C/5% CO2 incubator for 18 h, 3 uL of Dye Loading Buffer was transferred to the assay plate by a Flying Reagent Dispenser. The assay plates were incubated at 37 C for 1h. For agonist mode, 23 nL of compounds dissolved in DMSO, positive controls or DMSO only was transferred to the assay plate by a pin tool. […] Each test compound was measured at 15 concentrations in three independent runs.
Potency is the fitted concentration of half-maximal effect.

Which Potency does the source give for `CC[N+](CC)(CC)CC` here?
The Potency was “inactive”.

How did the Potency turn out when `N#Cc1cc(Br)c(O)c(Br)c1` was run?
The Potency was “inactive”.

With `Cc1cccc(N)c1` as the compound, how does the Potency read?
The Potency was “inactive”.

`[CH3][Sn]([CH3])([Cl])[Cl]` was tested. Which Potency did it give?
The Potency was “inactive”.

For `COC(=O)Nc1nc2ccccc2[nH]1`, which Potency is on record?
The Potency was “inactive”.

For `CCC(C)c1cc([N+](=O)[O-])cc([N+](=O)[O-])c1O` (stereo not given), which Potency is on record?
The Potency was “inactive”.

With `CCC[N+]1(C)CCCC1` as the compound, how does the Potency read?
Its Potency is “inactive and 24.3 µM (active) and 21.9 µM (active)”.

`O=C1c2ccccc2C(=O)N1SC(Cl)(Cl)Cl` was tested. Which Potency did it give?
The Potency was 49 µM (active).

`CON(C)C(=O)Nc1ccc(Cl)c(Cl)c1` was tested. Which Potency did it give?
The Potency was “inactive”.

`CC(C)(c1ccccc1)c1ccc(O)c(C(C)(C)c2ccccc2)c1` was tested. Which Potency did it give?
Its Potency is “inactive”.

`CNC(=O)Oc1ccccc1C1OCCO1` was tested. Which “activation” value did it give?
The value was 0.116% (inactive).

How did the “activation” value turn out when `Cc1ccc2ccccc2c1` was run?
Its value is 0.418% (inactive).

How did the “activation” value turn out when `C/C=C/CC#N` was run?
Its value is -0.0185% (inactive).

How did the “activation” value turn out when `Nc1ccccc1C(=O)OCC(O)CO` (stereo not given) was run?
The value was -0.643% [at 35.3 µM] (inactive).

With `CCCN(CCC)c1c([N+](=O)[O-])cc(C(C)C)cc1[N+](=O)[O-]` as the compound, how does the Potency read?
The Potency was “inactive”.

With `Cc1ncc(CNC(=O)N(CCCl)N=O)c(N)n1` as the compound, how does the “activation” value read?
The value was -0.497% [at 35.3 µM] (inactive).

Which Potency does the source give for `Brc1ccc(Br)cc1` here?
Its Potency is “inactive”.

For `c1ccoc1`, which “activation” value is on record?
The value was 2.66% (inactive).

How did the “activation” value turn out when `C1CS1` was run?
The value was 0.023% (inactive).

With `O=NN(c1ccccc1)c1ccccc1` as the compound, how does the Potency read?
Its Potency is “inactive”.

How did the Potency turn out when `CN(C)N=O` was run?
Its Potency is “inactive”.

With `CC(=[OH+])/C=C(/C)[O-].CC(=[OH+])/C=C(\C)[O-].CC(=[OH+])/C=C(\C)[O-].[Fe]` as the compound, how does the “activation” value read?
Its value is -0.557% (inactive).

`CCOP(=O)(O)OCC` (tested in a mixture with another compound) was tested. Which Potency did it give?
The Potency was “inactive”.

Which “activation” value does the source give for `CC(C)(C)C(=O)Cl` here?
The value was 2.43% (inactive).

Which Potency does the source give for `Brc1ccc(Oc2ccccc2)cc1` here?
The Potency was “inactive”.

How did the Potency turn out when `CC(C)=CC1C(C(=O)OCc2cccc(Oc3ccccc3)c2)C1(C)C` (stereo not given) was run?
The Potency was “inactive”.

Which Potency does the source give for `ClCCBr` here?
The Potency was “inactive”.

With `N#CCCO` as the compound, how does the “activation” value read?
Its value is -0.39% (inactive).

With `CCCCn1cc[n+](C)c1C` as the compound, how does the Potency read?
The Potency was “inactive”.

With `COc1cc2c(cc1OC)[C@@]13CCN4CC5=CCO[C@H]6CC(=O)N2[C@H]1[C@H]6[C@H]5C[C@H]43` as the compound, how does the “activation” value read?
The value was 5.6% (inactive).

How did the Potency turn out when `CCCCN(CC)C(=O)SCCC` was run?
Its Potency is “inactive”.

With `O=C(O)CCCOc1ccc(Cl)cc1Cl` as the compound, how does the Potency read?
The Potency was “inactive”.

For `COP(=O)(NC(C)=O)SC` (stereo not given), which Potency is on record?
Its Potency is “inactive”.

With `c1ccc(OP(Oc2ccccc2)Oc2ccccc2)cc1` as the compound, how does the Potency read?
Its Potency is “inactive”.

Which Potency does the source give for `C=C(C)CCl` here?
Its Potency is “inactive”.

With `CC(C)(N)Cc1ccccc1Cl` as the compound, how does the “activation” value read?
The value was -0.0157% [at 35.3 µM] (inactive).

Which “activation” value does the source give for `CC(=O)CCC(C)=O` here?
The value was 0.183% (inactive).

With `COP(=S)(OC)SCn1nnc2ccccc2c1=O` as the compound, how does the Potency read?
The Potency was “inactive”.

With `OC(Cc1ccccc1Cl)(Cn1cncn1)C1(Cl)CC1` (stereo not given) as the compound, how does the “activation” value read?
The value was 0.0889% (inactive).

How did the Potency turn out when `[O-][Cl+2]([O-])O` was run?
Its Potency is “inactive”.
